Drawing on PubChem BioAssay AID743365 (National Center for Advancing Translational Sciences (NCATS), 2014), this text covers parasite growth, lower = inhibition for 40 compounds.

Molecules are shown by their SMILES. Square brackets hold non-standard residues; d marks the D form. Peptide text beside a SMILES is read from it. Orn = NCCC[C@H](N)C(=O)O

This test in a line: qHTS profiling of inhibitors of Plasmodium falciparum (DD2) proliferation (acoustic dispense). The note with it: P. falciparum Dd2 in erythrocytes, SYBR Green DNA, 72 h; at 49.8 µM (top of the series) unless noted. The source says: Plasmodium falciparum is a virulent malarial parasite that kills 1-2 million people worldwide each year. Transmitted by mosquitoes, the sporozoite form of the parasite enters the blood stream to infect hepatocytes, where they become merozoites that infect red blood cells (erythrocytes). Within erythrocytes, merozoites begin a […] cycle of growth and division, after which the parasite is released to infect new red blood cells. Gametocytes, which form within erythrocytes as well, circulate in the bloodstream and are ingested by the mosquito, thereby completing the life cycle. To profile malarial isolates for differential chemical responses and to identify inhibitors of malarial growth, an assay that measures P. falciparum growth and replication within erythrocytes was employed. This assay uses a DNA binding fluorescent dye (SYBR Green) to detect parasite DNA following cell lysis. Because mature erythrocytes lack DNA, only Plasmodium-derived DNA is detected.
The SYBR Green viability assay was adapted from a method described previously (Plouffe et al., 2008). For screening 3 ul culture medium was dispensed into 1536 well black clear bottom plates (Aurora Biotechnologies) using a Multidrop Combi (Thermo Fisher Scientific Inc.), 23 nL of compounds in DMSO were added by an acoustic dispenser (EDC Biosystems), and 5 ul of erythrocytes infected with P. falciparum (0.3% parasitemia, 2.5% hematocrit final concentration) were added. The plates were incubated at 37 C in a humidified incubator in 5% CO2 for 72 h, and 2 ul lysis buffer (20 mM Tris HCl, 10 mM EDTA, 0.16% saponin, 1.6% triton X, 10X SYBR Green I supplied as 10,000X […] by Invitrogen) was added to each well. The plates were mixed for 25 sec with gentle shaking and incubated overnight at room temperature in the dark. The following morning, fluorescence intensity at 485(14) nm excitation and 535(25) nm emission wavelengths was measured on an EnVision (Perkin Elmer) plate reader. Plate reads were normalized relative to the control inhibitor (0.29 uM artemisinin) and vehicle (DMSO) wells present on each plate and then corrected by an algorithm using vehicle-only control plates at the beginning and end of the compound plate stack.
With `C[C@@H](Oc1ccc2[nH]nc(C=Cc3cnn(CCO)c3)c2c1)c1c(Cl)cncc1Cl`, the parasite growth, lower = inhibition was found to be 1.14%.
Regarding `COc1ncnc(NS(=O)(=O)c2ccc(N)cc2)c1OC`, the parasite growth, lower = inhibition was found to be 114%.
Turning to `Cn1cc(CNCC2CCN(c3ncc(C(=O)NO)cn3)CC2)c2ccccc21`, the parasite growth, lower = inhibition is 0.158%.
Regarding `CS[C@H]1SC[C@@H]2C(=O)N(C)[C@H](C(C)C)C(=O)OC[C@H](NC(=O)c3cnc4ccccc4n3)C(=O)N[C@H](C)C(=O)N(C)[C@@H]1C(=O)N(C)[C@H](C(C)C)C(=O)OC[C@H](NC(=O)c1cnc3ccccc3n1)C(=O)N[C@H](C)C(=O)N2C`, the parasite growth, lower = inhibition stood at 0.25%.
As to `C[C@H]1Cc2c([nH]c3cc(Cl)c(F)cc23)[C@@]2(N1)C(=O)Nc1ccc(Cl)cc12`, the parasite growth, lower = inhibition was -0.794%.
As for `COc1ccc2nc3cc(Cl)ccc3c(Nc3cc(CN4CCCC4)c(O)c(CN4CCCC4)c3)c2n1`, the parasite growth, lower = inhibition was 0.653%.
Regarding `CN([C@@H](Cc1ccc(OS(=O)(=O)c2cccc3cnccc23)cc1)C(=O)N1CCN(c2ccccc2)CC1)S(=O)(=O)c1cccc2cnccc12`, the parasite growth, lower = inhibition was 0.489%.
For the compound `Nc1cccc(-c2csc(NC(=O)CCCCCCC(=O)NO)n2)c1`, the parasite growth, lower = inhibition was -0.461%.
Turning to `CCn1nnc2c(N3CCOCC3)nc(-c3ccc(NC(=O)Nc4ccc(C(=O)N5CCN(C)CC5)cc4)cc3)nc21`, the parasite growth, lower = inhibition stood at 2.15%.
Consider `CC1(C)N=C(N)N=C(N)N1c1ccc(Cl)cc1`, for which the parasite growth, lower = inhibition amounted to 3.98%.
With `C=CCNC1=C2C[C@@H](C)C[C@H](OC)[C@@H](O)[C@@H](C)C=C(C)[C@H](OC(N)=O)[C@@H](OC)C=CC=C(C)C(=O)NC(=CC1=O)C2=O`, the parasite growth, lower = inhibition is 0.49%.
As to `CC(=O)Nc1nc(C)c(-c2ccc(Cl)c(S(=O)(=O)NCCO)c2)s1`, the parasite growth, lower = inhibition was -0.252%.
To `Cc1[nH]c2ccccc2c1CCNCc1ccc(C=CC(=O)NO)cc1` belongs -0.777%; to `CN(Cc1cnc2nc(N)nc(N)c2n1)c1ccc(C(=O)N[C@@H](CCC(=O)O)C(=O)O)cc1`, -0.378%; to `Cn1cc(C2=C(c3c4n(c5ccccc35)CCC(CN)C4)C(=O)NC2=O)c2ccccc21` (stereo not given), 2.27%.
On to `CCN(CC)CCCC(C)Nc1ccnc2cc(Cl)ccc12` (stereo not given), for which the parasite growth, lower = inhibition is -0.356%.
As for `CCCCN(CCCC)CC(O)c1cc(Cl)cc2c1-c1ccc(Cl)cc1C2=Cc1ccc(Cl)cc1` (stereo not given), the parasite growth, lower = inhibition was -0.158%.
Take `CC(C=CC(=O)NO)=C[C@@H](C)C(=O)c1ccc(N(C)C)cc1`: the parasite growth, lower = inhibition is -0.545%.
Consider `FC(F)c1nc2ccccc2n1-c1nc(N2CCOCC2)nc(N2CCOCC2)n1`, for which the parasite growth, lower = inhibition came out at 0.937%.
On to `CC[C@]1(O)C[C@H]2CN(CCC3=c4ccccc4=N[C]3[C@@](C(=O)OC)(c3cc4c(cc3OC)N(C)[C@H]3[C@@](O)(C(N)=O)[C@H](O)[C@]5(CC)C=CCN6CC[C@]43[C@@H]65)C2)C1`, for which the parasite growth, lower = inhibition was 3.44%.
`COc1cc2nc(N3CCCN(C)CC3)nc(NC3CCN(Cc4ccccc4)CC3)c2cc1OC`: the parasite growth, lower = inhibition was -0.574%.
`O=C1c2c(O)ccc(O)c2C(=O)c2c(NCCNCCO)ccc(NCCNCCO)c21`: the parasite growth, lower = inhibition is -3.56%.
With `COCCn1c2c([n+](Cc3cnccn3)c1C)C(=O)c1ccccc1C2=O`, the parasite growth, lower = inhibition is -0.378%.
Take `O=C1c2ccccc2-[n+]2ccc3c([nH]c4ccccc43)c21`: the parasite growth, lower = inhibition came to 2.4%.
`CC1(CN2CCC(n3c(=O)[nH]c4ccccc43)CC2)OCc2ccccc2-n2cccc21` (stereo not given): the parasite growth, lower = inhibition came out at 12.6%.
Regarding `CSc1cccc(Nc2ncc3cc(-c4c(Cl)cccc4Cl)c(=O)n(C)c3n2)c1`, the parasite growth, lower = inhibition was 3.85%.
In the case of `CCCCCCCCCCOc1cc2c(=O)c(C(=O)OCC)c[nH]c2cc1OCC` it was 1.27%; in that of `COc1ncc(-c2ccc3nccc(-c4ccnnc4)c3c2)cc1NS(=O)(=O)c1ccc(F)cc1F`, -0.286%; in that of `O[C@H](c1cc(C(F)(F)F)nc2c(C(F)(F)F)cccc12)[C@H]1CCCCN1`, 0.891% [at 23.2 µM].
To `CN(C(=O)OC(C)(C)C)[C@@H](Cc1ccc(O[S+](=O)([O-])c2cccc3cnccc23)cc1)C(=O)N1CCN(C(=O)OCc2ccccc2)CC1` belongs -0.325%; to `Cn1c(=O)n(-c2ccc(C(C)(C)C#N)cc2)c2c3cc(-c4cnc5ccccc5c4)ccc3ncc21`, 1%.
In the case of `CC[C@H]1CN2CCc3cc(OC)c(OC)cc3[C@H]2C[C@@H]1C[C@@H]1NCCc2cc(OC)c(OC)cc21`, the parasite growth, lower = inhibition was found to be 0.111%.
For the compound `CCCC[C@@H]1C[C@@H](C(=O)NC([C@H](C)Cl)[C@H]2O[C@H](S)[C@H](O)[C@@H](O)[C@@H]2O)N(C)C1` (stereo not given in full), the parasite growth, lower = inhibition was 20.5%.
On to `CCN[C@H]1C[C@H](C)S(=O)(=O)c2sc(S(N)(=O)=O)cc21`, for which the parasite growth, lower = inhibition came out at 0.306%.
For the compound `COC1=C2C[C@@H](C)C[C@H](OC)[C@@H](O)[C@@H](C)C=C(C)[C@H](OC(N)=O)[C@@H](OC)C=CC=C(C)C(=O)NC(=CC1=O)C2=O`, the parasite growth, lower = inhibition was -0.39%.
As to `CS(=O)(=O)CCNCc1ccc(-c2ccc3ncnc(Nc4ccc(OCc5cccc(F)c5)c(Cl)c4)c3c2)o1`, the parasite growth, lower = inhibition was 5.58%.
As to `CC(Sc1nc2ccccc2[nH]1)C(=O)NN=Cc1cc(Br)ccc1O` (stereo not given), the parasite growth, lower = inhibition was 99.5% [at 4.15 µM].
For `C=CCn1c(=O)c2cnc(Nc3ccc(N4CCN(C)CC4)cc3)nc2n1-c1cccc(C(C)(C)O)n1`, the parasite growth, lower = inhibition is -0.0983%.
`CC(C)C[C@@H]1NC(=O)[C@H](CCCN)NC(=O)[C@H](C(C)C)NC(=O)[C@@H]2CCCN2C(=O)[C@@H](Cc2ccccc2)NC(=O)[C@H](CC(C)C)NC(=O)[C@H](CCCN)NC(=O)[C@H](C(C)C)NC(=O)[C@@H]2CCCN2C(=O)[C@@H](Cc2ccccc2)NC1=O` (cyclo(V[Orn]L[dF]PV[Orn]L[dF]P)): the parasite growth, lower = inhibition turned out to be 0.52%.
With `CN[C@@H](C)C(=O)N[C@H]1CCCC[C@H]2CC[C@@H](C(=O)N[C@@H](c3ccccc3)c3cn(CCCCc4ccc(CCCCn5cc([C@@H](NC(=O)[C@@H]6CC[C@@H]7CCCC[C@H](NC(=O)[C@H](C)NC)C(=O)N76)c6ccccc6)nn5)cc4)nn3)N2C1=O`, the parasite growth, lower = inhibition was 0.728%.
